Results published in PubChem BioAssay (NCATS).
Values joined by “and” are separate entries in the source; they are usually repeats but may differ in a detail not shown here. Equal entries are not always repeated. Results filed as inconclusive are left out. Active and inactive are the calls of the source. Unless noted, calls come from the whole dose curve; as a rule, active = well fitted curve in the direction sought with a large enough effect; inconclusive = small, poorly fitted or top-dose-only effect, or another doubt; inactive = no such curve, though single readings can be large; an effect the other way counts as inactive or inconclusive.

What was measured:
[1] = biological target: Cytochrome P450 1A2 (Homo sapiens) (UniProt P05177); assay: p450-cyp1a2 (AID 410; calls by dose curve; note: potency is the fitted concentration of half-maximal effect)
Procedure, shortened: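 Human CYP1A2 (20nM) demethylated Luciferin-ME at its Km (100uM) in 100mM KPO4. After 10 min compound preincubation, NADPH regeneration ran the reaction 60 min at room temperature. Luciferin was read by luminescence, normalized to 57 uM furafylline.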

[2] = NFAT Signaling Pathway (AID 444; active = well fitted curve in either direction with a large enough effect, not every such curve was filed as active;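 note: carbachol stimulus at about its EC50 of 1 µM final; % is set by controls: 0 for no effect and ±100 for the full control effect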); conditions: Jurkat NFAT-bla M1, carbachol, beta-lactamase ratio, 5 h; at 38 µM (top of the series)
Procedure, shortened: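 Jurkat cells carrying an NFAT-driven β-lactamase reporter and co-transfected muscarinic M1 receptor were treated with compound plus carbachol (1 uM final, an EC50 level) for 5 h at 37 °C. CCF4 loading followed for 1 h at RT; 460/530 nm ratio gave %activity.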

[3] = Stat Signaling Pathway (AID 446; active = well fitted curve in either direction with a large enough effect, not every such curve was filed as active;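 note: ME-180 cervical cancer cells given 40 pM IL-6 alongside compound; SIE-controlled beta-lactamase reporter measured as 460/530 nm FRET emission ratio; % is set by controls: 0 for no effect and ±100 for the full control effect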); conditions: ME-180 SIE beta-lactamase reporter, IL-6 stimulated, 5 h; at 38 µM (top of the series)
Procedure, shortened: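 Reporter line: ME-180 cervical carcinoma, SIE-beta-lactamase. Treatment: compound with 40 pM IL-6, 5 hrs, 37 C, in low-serum OPTI-MEM with 10 mM HEPES pH 7.3. Detection: 460/530 nm fluorescence.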

[4] = biological target: Glucocorticoid receptor (Homo sapiens) (UniProt P04150); assay: GR-GFP Redistribution (AID 450;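 active = compounds whose dose series gives a full or clear partial fitted curve of increased nuclear translocation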; note: potency is the fitted concentration of half-maximal effect); conditions: U2OS GR-GFP nuclear translocation, laser cytometry, 2 h
[5] = biological target: Glucocorticoid receptor (Homo sapiens) (UniProt P04150); assay: GR-EFC Redistribution (AID 451; calls by dose curve; note: potency is the fitted concentration of half-maximal effect); conditions: CHO-K1 GR-EFC translocation, beta-gal luminescence, 2 h
Procedure, shortened: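 CHO-K1 cells stably expressing nuclear-localized β-gal enzyme acceptor and GR fused C-terminally to the enzyme donor fragment; ligand-driven nuclear translocation restores β-gal by complementation. Compounds titrated up to 46 uM final, 2 h at 37 °C; luminescence read.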

[6] = biological target: Mitogen-activated protein kinase 10 (Mus musculus) (UniProt Q61831); assay: JNK3 AlphaScreen Assay (AID 530; active = well fitted curve in either direction with a large enough effect, not every such curve was filed as active;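 note: kinase came from lysate of stimulated human HepG2 cells; signal reports phosphorylation of biotinylated GST-cJun 1-79 at Ser73 with 10 µM ATP; % is set by controls: 0 for no effect and ±100 for the full control effect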)
Procedure, shortened: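 JNK3 came from HepG2 lysates pre-activated with IL-1beta and TNF-alpha and phosphorylated biotinylated GST-cJun (1-79) at 10 uM ATP, pH 7.6, room temperature. Compounds were titrated. AlphaScreen signal used anti-phospho-cJun (Ser73) antibody.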

[7] = biological target: 3',5'-cyclic-AMP phosphodiesterase 4B (Homo sapiens) (UniProt Q07343); assay: qHTS Assay for Inhibitors of PDE-IV (AID 607; active = well fitted activation curve with a large enough effect in the main read-out, with a control signal flat, not every such curve was filed as active; note: % of control where 0% means no effect)
Procedure, shortened: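 Cell-based read-out of cAMP via a modified cyclic nucleotide-gated channel and membrane potential dye (535/590 nm) in HEK293 cells expressing PDE4 endogenously. Compounds tested up to 22.9 uM final; 100 uM RO 20-1724 reference.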

[8] = biological target: Cytochrome P450 2C9 (Homo sapiens) (UniProt P11712); assay: qHTS Assay for Inhibitors and Substrates of Cytochrome P450 2C9 (AID 883); note: potency is the fitted concentration of half-maximal effect; nearly all actives have a fitted effect of over 60% in size
Procedure, shortened: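 CYP2C9 deoxyluciferin hydroxylation, 37C, 60 min with NADPH regeneration; 10nM enzyme, 100uM Luciferin-H (KM). Glo detection reagent stopped reaction; luminescence normalized to sulphaphenazole (57uM) full inhibition.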

[9] = biological target: Pyruvate kinase (Leishmania mexicana) (UniProt Q27686); assay: qHTS Validation Assay for Inhibitors of Leishmania Mexicana Pyruvate Kinase (AID 945);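 note: 0% = DMSO only neutral control wells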
Procedure, shortened: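 Read-out: luminescence from PKLight stop/detection reagent, data normalized to DMSO. Reaction: 0.2 nM E451W LmPYK, 0.5 mM PEP, 0.1 mM ADP, pH 7.2, 1 h room temperature.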

[10] = biological target: Pyruvate kinase PKM (Homo sapiens) (UniProt P14618); assay: qHTS Assay for Activators of Human Muscle Pyruvate Kinase (AID 954; active = well fitted curve in the direction sought with a large enough effect, not every such curve was filed as active;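 note: 0% = uninhibited enzyme and -100% = no enzyme or full thiadiazolimine inhibition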)
Procedure, shortened: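 Human PKM2 activity is measured as ATP generation, detected by luciferase-coupled luminescence. The enzyme (0.1 nM) acts on 0.5 mM PEP and 0.1 mM ADP for 1 h at ambient temperature; data are normalized to uninhibited and full-inhibition wells.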

[11] = biological target: alpha-glucosidase (Oryza sativa, rice) (UniProt Q653V4); assay: Counterscreen for Glucocerebrosidase Inhibitors: qHTS Assay for Rice alpha-Glucosidase at pH 5.0 (AID 997);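 note: 0% = full activity with enzyme and -100% = basal without enzyme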
Procedure, shortened: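 Rice alpha-glucosidase (4 nM final) with 400 uM 4-methylumbelliferyl-alpha-D-glucopyranoside in citrate buffer pH 5.0, 20 min at room temperature, stopped at pH 10; fluorescence 365/440 nm, compounds 0.7 nM–77 uM, AC50 from Hill fits.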

[12] = Validation of Assay for Modulators of Lamin A Splicing (AID 1459; active = well fitted curve in the direction sought with a large enough effect in the signal ratio; the % refers to the signal ratio;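 note: cells exposed to compound for two days before reading; 0% is about no effect; ratio rise marks activators and ratio drop marks inhibitors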)
Procedure, shortened: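 HeLa S3 lamin A-EGFP/DsRed2 stable clone, 600 cells/well, Opti-MEM 2% FBS; compounds by pin tool; 48 hrs, 37 °C/5% CO2; Acumen 488 nm scan, objects 10-100 um; GFP/RFP intensity ratio.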

[13] = qHTS Assay for Lipid Storage Modulators (AID 1519; calls by dose curve); conditions: Drosophila S3 cells, BODIPY lipid droplet/cell ratio, laser cytometry, cells loaded with oleic acid
Procedure, shortened: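 Cells seeded at 5,000 per well were treated with compounds over a concentration series and loaded with oleic acid (400 uM, as added). Lipid droplet fluorescence (488 nm excitation, 500-530 nm channel) was read by laser-scanning cytometry and normalized to 20 uM Triacsin C.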

[14] = biological target: DNA repair nuclease/redox regulator APEX1 (Homo sapiens) (UniProt P27695); assay: qHTS Validation Assay for Inhibitors of the Human Apurinic/apyrimidinic Endonuclease 1 (APE1) (AID 1705;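 note: TAMRA fluorescence gain over two minutes as APE1 cuts a quenched THF abasic duplex; % is set by controls: 0 for no effect and ±100 for the full control effect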)
Procedure, shortened: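 qHTS, 1536-well. APE1 + cpd 15 min RT → 50 nM TAMRA/BHQ-2 THF-abasic dsDNA substrate → kinetic fluorescence, 3 reads/60 s; delta(read3−read1) = reaction progress. No-enzyme buffer = negative control.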

[15] = Counterscreen for APE1 Inhibitors: Fluorescent Dye Displacement Validation Assay (AID 1707);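 note: plate controls were ThO with dsDNA and no compound for no effect and ThO without dsDNA for full effect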
Procedure, shortened: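 Compounds are scored by their ability to displace Thiazole Orange (250 nM) from a 50 nM TAMRA-tagged duplex bearing a tetrahydrofuran abasic site. Buffer is 50 mM Tris-HCl pH7.5, 50mM NaCl, 2 mM MgCl2, 0.01% Tween-20.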

[16] = biological target: Endonuclease 4 (Escherichia coli (strain K12)) (UniProt P0A6C1); assay: Counterscreen for APE1 Inhibitors: qHTS Validation Assay for Inhibitors of Endonuclease IV (AID 1708); note: % is set by controls: 0 for no effect and ±100 for the full control effect
Procedure, shortened: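 2 nM enzyme was preincubated with compounds for 15 min at room temperature in 50 mM Tris-HCl pH 7.5, 50 mM NaCl, 2 mM MgCl2, 1 mM DTT, 0.01% Tween-20. 50 nM THF-abasic TAMRA/BHQ-2 duplex substrate started the reaction.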

[17] = qHTS for differential inhibitors of proliferation of Plasmodium falciparum line GB4 (AID 1816); conditions: Potency: Plasmodium falciparum GB4 proliferation inhibition;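 note: potency is the fitted concentration of half-maximal effect; parasite growth measured after 72 h incubation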
[18] = qHTS for differential inhibitors of proliferation of Plasmodium falciparum line 3D7 (AID 1876);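 note: parasite growth measured after three days of culture; 0% = vehicle wells and -100% = reference inhibitor wells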
[19] = qHTS for differential inhibitors of proliferation of Plasmodium falciparum line D10 (AID 1877);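 note: parasites grown with compound for 72 h before DNA staining; plate controls were vehicle wells for no effect and reference inhibitor wells for full effect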
[20] = qHTS for differential inhibitors of proliferation of Plasmodium falciparum line Dd2 (AID 1882); conditions: Potency: Plasmodium falciparum Dd2 proliferation inhibition;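 note: compound exposure of 72 h on infected erythrocytes; plate controls were DMSO vehicle for no effect and 0.29 µM artemisinin for full effect; nearly all actives have a fitted effect of over 65% in size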
Procedure, shortened: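 SYBR Green I DNA fluorescence read-out, ex 485/em 535 nm. Signals were normalized to 0.29 uM artemisinin and DMSO wells, then corrected using vehicle-only plates flanking each stack. Parasite growth ran 72 h in erythrocytes before lysis.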

[21] = qHTS for differential inhibitors of proliferation of Plasmodium falciparum line W2 (AID 1883); conditions: Potency: Plasmodium falciparum W2 proliferation inhibition;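 note: potency is the fitted concentration of half-maximal effect; parasites grown with compound for 72 h before lysis and staining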
[22] = qHTS for differential inhibitors of proliferation of Plasmodium falciparum line HB3 (AID 1886); conditions: Potency: Plasmodium falciparum HB3 proliferation inhibition;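 note: parasites grown with compound for 72 h before SYBR Green readout; plate controls were vehicle for no effect and reference inhibitor for full effect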
[23] = biological target: ATP-dependent DNA helicase Q1 (Homo sapiens) (UniProt P46063); assay: qHTS Validation Assay for Inhibitors of RecQ-Like Dna Helicase 1 (RECQ1) (AID 2353);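 note: plate controls were DMSO vehicle for no effect and enzyme-free control for full effect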
Procedure, shortened: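 50 nM RECQ1T1 preincubated 15 min with compound in Tris pH 8.0 buffer with MgCl2, DTT, Tween-20 and 2.5 ug/ml poly(dI-dC); started with 200 nM TAMRA/BHQ-2 forked duplex and 2 mM ATP. Unwinding read as fluorescence (525/598 nm), two reads 2 h apart.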

[24] = Validation screen for small molecules that induce DNA re-replication in MCF 10A normal breast cells (AID 463097); note: 0% is about no effect; nearly all actives have a fitted effect of over 60% in size
Procedure, shortened: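 Image-based qHTS: normal breast cells are incubated with compound for 48 hr, stained with Hoechst, and scanned for total nuclear fluorescence. Compounds raising the fraction of nuclei with elevated DNA content count as re-replication inducers.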

[25] = Quantitative high throughput screen for delayed death inhibitors of the malarial parasite plastid, 96 hour incubation (AID 488745); note: % is set by controls: 0 for no effect and ±100 for the full control effect; nearly all actives have a fitted effect of over 70% in size
Procedure, shortened: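 P. falciparum carrying an integrated firefly luciferase reporter, grown in erythrocytes (2% hematocrit, 0.1% parasitemia final) in RPMI 1640/0.5% Albumax, was exposed to compound for 96 h (two generations) at 37 C, 5% CO2. Luminescence decrease indicated growth inhibition.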

[26] = Quantitative high throughput screen for delayed death inhibitors of the malarial parasite plastid, 48 hour incubation (AID 488752); note: % is set by controls: 0 for no effect and ±100 for the full control effect; nearly all actives have a fitted effect of over 65% in size
Procedure, shortened: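 Erythrocytes infected with P. falciparum carrying an integrated firefly luciferase reporter (2% hematocrit, 0.1% parasitemia final) were exposed to compounds in RPMI 1640/0.5% Albumax for 48 h at 37 C, 5% CO2. Growth inhibition was scored as reduced luminescence.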

[27] = biological target: M-phase phosphoprotein 8 (Homo sapiens) (UniProt Q99549); assay: qHTS Validation Assay for Inhibitors for MPP8 Chromodomain Interactions with Methylated Histone Tails (AID 488949);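 note: 50 nM MPP8 with 50 nM peptide preformed then compounds added for 30 min; AlphaScreen signal from MPP8 chromodomain bound to biotinylated H3K9me3 peptide; top concentration of the series differs between compounds; % is set by controls: 0 for no effect and ±100 for the full control effect; nearly all actives have a fitted effect of over 55% in size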
Procedure, shortened: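 50 nM MPP8 + 50 nM b-H3K9me3 peptide, PBS pH 7.4/0.01% Tween-20, 30 min RT; + cpd 30 min RT; + AlphaScreen donor/Ni-chelate acceptor beads 10 ug/mL final, 30 min dark; luminescence read.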

[28] = biological target: Thyrotropin receptor (Homo sapiens) (UniProt P16473); assay: qHTS Assay for Antagonists of the Thyroid Stimulating Hormone Receptor (AID 488980); note: 0% is about no effect
Procedure, shortened: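 Readout is cAMP by HTRF competition between cellular cAMP and cAMP-d2 for a cryptate-labelled antibody. Antagonism was assessed in TSHR-transfected HEK293 cells stimulated with 4 nM TSH (EC80, final) in the presence of RO 20-1724.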

[29] = biological target: Thyrotropin-releasing hormone receptor (Homo sapiens) (UniProt P34981); assay: qHTS for Small Molecule Agonists and Allosteric Enhancers of Human TRH Receptor: Validation Screen for Agonists (AID 493127;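 active = calcium activation more than 3 SD above the typical response in the agonist read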;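 note: intracellular calcium rise by fluo-8 fluorescence before TRH EC20 addition; 0% is about no effect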); conditions: TRH receptor agonist cell assay; at 2 µM; stronger effect = higher value
Procedure, shortened: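 TRHR-expressing cells were plated overnight in serum-containing medium, then loaded with fluo-8 calcium dye at room temperature for 30 min–1.5 h. After a 10 s baseline, compound was pin-transferred and calcium fluorescence (ex 480/em 530) read kinetically for agonist response.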

[30] = biological target: Galactokinase (Homo sapiens) (UniProt P51570); assay: qHTS Validation Assay for Inhibitors of Human Galactokinase (GALK) (AID 493189); note: 0% is about no effect
Procedure, shortened: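 5 nM GALK / 100 uM galactose / 35 uM ATP, 20 mM HEPES pH8.0, 5 mM MgCl2, 60 mM NaCl, 1 mM DTT, 0.01% BSA (final). RT 1 h; Kinase-Glo Plus luminescence.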

[31] = Validation screen for small molecules that induce DNA re-replication in SW480 colon adenocarcinoma cells (AID 504364); note: 0% is about no effect
Procedure, shortened: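 SW480 cells seeded at 250 per well were exposed to compound or DMSO for 48 hr at 37 C, 5% CO2, then stained with Hoechst for 40 min. DNA content per nucleus was imaged (405 nm ex, 500-530 nm em).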

[32] = biological target: DNA dC->dU-editing enzyme APOBEC-3G (Homo sapiens) (UniProt Q9HC16); assay: qHTS for inhibitors of Vif-A3G interactions: Validation (AID 588379); note: 0% is about no effect
Procedure, shortened: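 HeLa cells stably expressing Vif and A3G-eYFP, 700 cells/well, incubated overnight at 37 deg C, then exposed to compound overnight at 37 deg C. Inhibition of Vif-mediated degradation read as increased yellow fluorescence (Ex 488/Em 500-530) by laser-scanning cytometry.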

[33] = system: Zika virus NS2B-NS3 protease; assay: Primary screen GU AMC qHTS for Zika virus inhibitors (AID 1347154);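 note: 0% = no-inhibitor control and -100% = no-enzyme control; nearly all actives have a fitted effect of over 70% in size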
Procedure, shortened: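 Unlinked Zika NS2B hydrophilic domain/NS3 protease domain noncovalent complex (25 nM final) in 10 mM Tris-HCl pH 8.0, 0.01% Tween 20, with AMC peptide substrate. Fluorescence (ex 340, em 450 nm) change over 15 min, room temperature; percent inhibition fitted to 4-parameter Hill equation.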

[34] = Primary qHTS for small molecule stabilizers of the endoplasmic reticulum resident proteome: Secreted ER Calcium Modulated Protein (SERCaMP) assay (AID 1508630); note: % is set by controls: 0 for no effect and ±100 for the full control effect
Procedure, shortened: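 GLuc-SERCaMP-expressing SH-SY5Y cells, pretreated 16 h with compound, are challenged with thapsigargin to empty ER calcium stores; after 4 h, coelenterazine is added directly to the medium and luminescence is imaged.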

Glucocorticoid receptor (Homo sapiens), sequence (P04150 whole entry, looked up, the tested form may be a part): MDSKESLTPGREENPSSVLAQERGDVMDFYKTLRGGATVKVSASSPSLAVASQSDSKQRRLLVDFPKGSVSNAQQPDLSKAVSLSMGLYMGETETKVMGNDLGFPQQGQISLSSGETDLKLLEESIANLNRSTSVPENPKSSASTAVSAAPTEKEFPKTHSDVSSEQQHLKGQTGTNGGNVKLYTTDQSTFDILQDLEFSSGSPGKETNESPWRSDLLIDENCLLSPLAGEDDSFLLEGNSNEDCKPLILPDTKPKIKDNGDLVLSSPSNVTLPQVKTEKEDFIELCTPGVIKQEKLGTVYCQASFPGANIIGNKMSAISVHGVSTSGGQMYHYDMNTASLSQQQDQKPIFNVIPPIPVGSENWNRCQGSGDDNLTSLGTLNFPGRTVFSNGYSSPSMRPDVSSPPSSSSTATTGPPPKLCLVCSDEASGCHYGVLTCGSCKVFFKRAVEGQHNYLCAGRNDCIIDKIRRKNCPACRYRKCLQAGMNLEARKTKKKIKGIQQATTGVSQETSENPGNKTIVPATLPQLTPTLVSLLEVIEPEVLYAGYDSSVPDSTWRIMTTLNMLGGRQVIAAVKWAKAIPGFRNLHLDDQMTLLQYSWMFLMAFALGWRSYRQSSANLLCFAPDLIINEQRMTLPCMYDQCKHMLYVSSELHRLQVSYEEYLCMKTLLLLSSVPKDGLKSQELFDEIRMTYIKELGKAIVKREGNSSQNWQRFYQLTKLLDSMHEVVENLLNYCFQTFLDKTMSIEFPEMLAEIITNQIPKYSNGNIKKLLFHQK
Cytochrome P450 1A2 (Homo sapiens), sequence (P05177 whole entry, looked up): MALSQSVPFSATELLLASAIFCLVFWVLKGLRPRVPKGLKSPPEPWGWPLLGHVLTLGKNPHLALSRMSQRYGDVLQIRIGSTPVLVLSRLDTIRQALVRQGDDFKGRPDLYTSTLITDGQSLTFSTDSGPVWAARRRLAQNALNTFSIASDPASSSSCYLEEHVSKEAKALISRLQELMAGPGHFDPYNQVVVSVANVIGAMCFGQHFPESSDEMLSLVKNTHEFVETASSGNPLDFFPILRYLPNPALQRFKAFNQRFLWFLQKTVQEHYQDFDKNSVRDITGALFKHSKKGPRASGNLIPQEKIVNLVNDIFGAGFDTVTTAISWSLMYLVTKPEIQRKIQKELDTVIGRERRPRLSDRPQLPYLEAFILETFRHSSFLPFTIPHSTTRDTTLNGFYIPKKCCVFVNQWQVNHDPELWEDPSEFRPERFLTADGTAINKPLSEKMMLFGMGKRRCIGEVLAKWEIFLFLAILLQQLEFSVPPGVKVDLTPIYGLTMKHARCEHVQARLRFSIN
3',5'-cyclic-AMP phosphodiesterase 4B (Homo sapiens), sequence (Q07343 whole entry, looked up): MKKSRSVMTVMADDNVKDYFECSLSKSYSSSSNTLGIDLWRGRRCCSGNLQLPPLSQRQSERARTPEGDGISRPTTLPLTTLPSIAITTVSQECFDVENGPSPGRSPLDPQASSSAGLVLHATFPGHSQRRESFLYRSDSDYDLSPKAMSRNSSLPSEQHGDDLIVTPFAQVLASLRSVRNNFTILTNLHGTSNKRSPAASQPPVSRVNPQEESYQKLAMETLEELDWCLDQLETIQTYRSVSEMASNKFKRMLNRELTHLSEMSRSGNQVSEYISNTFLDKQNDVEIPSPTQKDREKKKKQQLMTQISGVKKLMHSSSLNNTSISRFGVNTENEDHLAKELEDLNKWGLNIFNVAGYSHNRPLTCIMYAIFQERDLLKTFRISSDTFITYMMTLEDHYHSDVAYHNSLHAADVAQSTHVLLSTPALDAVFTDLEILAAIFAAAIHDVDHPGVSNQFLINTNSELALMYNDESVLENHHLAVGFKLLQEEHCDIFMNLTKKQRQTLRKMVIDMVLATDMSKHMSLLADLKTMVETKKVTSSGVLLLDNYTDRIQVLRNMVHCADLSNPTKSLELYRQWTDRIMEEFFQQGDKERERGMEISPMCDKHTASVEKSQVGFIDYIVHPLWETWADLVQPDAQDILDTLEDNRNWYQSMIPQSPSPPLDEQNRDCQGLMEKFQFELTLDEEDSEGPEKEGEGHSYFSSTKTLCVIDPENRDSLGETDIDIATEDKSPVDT
DNA dC->dU-editing enzyme APOBEC-3G (Homo sapiens), sequence (Q9HC16 whole entry, looked up): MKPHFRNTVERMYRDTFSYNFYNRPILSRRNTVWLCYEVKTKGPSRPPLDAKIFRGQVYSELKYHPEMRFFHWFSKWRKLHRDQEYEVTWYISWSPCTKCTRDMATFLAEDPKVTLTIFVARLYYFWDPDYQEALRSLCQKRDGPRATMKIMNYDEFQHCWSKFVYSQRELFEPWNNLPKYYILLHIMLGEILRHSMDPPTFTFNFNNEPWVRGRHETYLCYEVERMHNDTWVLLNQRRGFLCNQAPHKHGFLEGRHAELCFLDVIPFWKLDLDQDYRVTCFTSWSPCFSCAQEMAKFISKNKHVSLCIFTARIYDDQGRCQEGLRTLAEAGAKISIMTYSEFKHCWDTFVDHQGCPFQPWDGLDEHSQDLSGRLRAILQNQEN
ATP-dependent DNA helicase Q1 (Homo sapiens), sequence (P46063 whole entry, looked up): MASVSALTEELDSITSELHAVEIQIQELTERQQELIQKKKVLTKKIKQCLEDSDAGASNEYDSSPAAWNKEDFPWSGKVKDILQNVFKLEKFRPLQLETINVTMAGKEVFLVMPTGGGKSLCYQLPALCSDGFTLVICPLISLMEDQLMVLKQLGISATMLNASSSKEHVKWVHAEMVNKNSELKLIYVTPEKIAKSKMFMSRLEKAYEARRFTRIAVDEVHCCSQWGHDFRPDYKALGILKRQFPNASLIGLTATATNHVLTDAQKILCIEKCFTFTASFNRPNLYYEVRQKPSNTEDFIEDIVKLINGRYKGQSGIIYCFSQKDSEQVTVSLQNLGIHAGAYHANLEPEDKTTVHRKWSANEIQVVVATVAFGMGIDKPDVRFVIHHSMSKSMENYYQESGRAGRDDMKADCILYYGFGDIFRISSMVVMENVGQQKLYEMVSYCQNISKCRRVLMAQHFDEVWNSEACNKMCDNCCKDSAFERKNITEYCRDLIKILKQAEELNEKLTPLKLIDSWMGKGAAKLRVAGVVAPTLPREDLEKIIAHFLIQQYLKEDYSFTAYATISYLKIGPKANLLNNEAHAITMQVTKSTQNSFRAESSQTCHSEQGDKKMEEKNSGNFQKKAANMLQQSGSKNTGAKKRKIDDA
M-phase phosphoprotein 8 (Homo sapiens), sequence (Q99549 whole entry, looked up): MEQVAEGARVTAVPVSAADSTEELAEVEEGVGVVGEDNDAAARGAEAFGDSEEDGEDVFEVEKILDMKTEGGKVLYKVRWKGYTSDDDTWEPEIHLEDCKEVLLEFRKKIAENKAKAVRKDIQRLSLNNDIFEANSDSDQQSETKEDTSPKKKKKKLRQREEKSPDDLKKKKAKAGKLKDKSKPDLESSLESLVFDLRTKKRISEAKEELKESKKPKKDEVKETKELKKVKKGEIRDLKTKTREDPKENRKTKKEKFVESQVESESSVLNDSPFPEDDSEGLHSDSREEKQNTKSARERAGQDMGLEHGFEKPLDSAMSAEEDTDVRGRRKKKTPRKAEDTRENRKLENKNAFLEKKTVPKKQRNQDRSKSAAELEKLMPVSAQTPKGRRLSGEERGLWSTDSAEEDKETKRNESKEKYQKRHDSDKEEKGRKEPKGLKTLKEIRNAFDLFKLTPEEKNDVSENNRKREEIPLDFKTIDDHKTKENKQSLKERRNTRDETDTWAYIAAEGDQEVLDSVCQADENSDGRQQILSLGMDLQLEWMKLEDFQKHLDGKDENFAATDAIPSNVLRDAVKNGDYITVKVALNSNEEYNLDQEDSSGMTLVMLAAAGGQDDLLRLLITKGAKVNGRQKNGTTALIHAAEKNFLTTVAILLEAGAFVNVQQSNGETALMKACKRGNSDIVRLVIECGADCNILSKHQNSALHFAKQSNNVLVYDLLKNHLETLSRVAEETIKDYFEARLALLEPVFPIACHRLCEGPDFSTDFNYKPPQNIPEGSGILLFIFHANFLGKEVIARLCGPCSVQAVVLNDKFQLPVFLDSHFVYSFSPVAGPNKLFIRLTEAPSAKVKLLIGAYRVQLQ
Thyrotropin receptor (Homo sapiens), sequence (P16473 whole entry, looked up): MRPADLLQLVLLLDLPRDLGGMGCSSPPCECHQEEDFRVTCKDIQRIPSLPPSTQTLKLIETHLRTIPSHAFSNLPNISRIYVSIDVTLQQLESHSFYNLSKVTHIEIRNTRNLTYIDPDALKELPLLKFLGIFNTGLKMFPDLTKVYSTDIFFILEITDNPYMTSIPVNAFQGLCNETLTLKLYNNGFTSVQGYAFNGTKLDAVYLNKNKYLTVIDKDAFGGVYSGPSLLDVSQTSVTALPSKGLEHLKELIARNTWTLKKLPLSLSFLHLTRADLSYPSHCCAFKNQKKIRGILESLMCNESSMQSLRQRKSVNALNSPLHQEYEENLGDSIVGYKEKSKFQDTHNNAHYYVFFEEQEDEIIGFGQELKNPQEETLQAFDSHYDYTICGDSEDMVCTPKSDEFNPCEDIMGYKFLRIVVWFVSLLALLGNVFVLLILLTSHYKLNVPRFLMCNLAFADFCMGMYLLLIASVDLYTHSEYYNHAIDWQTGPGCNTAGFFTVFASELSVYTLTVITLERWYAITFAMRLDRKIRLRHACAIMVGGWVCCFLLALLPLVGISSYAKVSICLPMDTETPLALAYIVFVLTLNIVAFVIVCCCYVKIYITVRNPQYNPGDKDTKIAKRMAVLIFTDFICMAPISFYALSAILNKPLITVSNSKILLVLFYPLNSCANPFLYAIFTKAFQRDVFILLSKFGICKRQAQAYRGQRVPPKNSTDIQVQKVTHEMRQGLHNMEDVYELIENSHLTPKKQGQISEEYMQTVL
DNA repair nuclease/redox regulator APEX1 (Homo sapiens), sequence (P27695 whole entry, looked up): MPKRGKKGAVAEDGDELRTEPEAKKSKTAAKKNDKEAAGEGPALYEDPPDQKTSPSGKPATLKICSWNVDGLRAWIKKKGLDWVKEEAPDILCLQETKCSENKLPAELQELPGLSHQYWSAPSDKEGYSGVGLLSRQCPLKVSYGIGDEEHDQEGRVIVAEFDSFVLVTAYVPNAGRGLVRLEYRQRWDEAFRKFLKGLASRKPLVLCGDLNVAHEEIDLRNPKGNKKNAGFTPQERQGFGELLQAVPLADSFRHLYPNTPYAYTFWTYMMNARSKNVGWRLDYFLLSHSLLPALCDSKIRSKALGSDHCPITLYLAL

O=C(OCCN1CCCCC1)c1c[nH]c2ccccc12
-30.4%: max response ([13]; measured here: lipid channel max response)
active: Potency [1] 12.6 µM and 15.8 µM | Potency [8] 2 µM | Potency [17] 10 µM | Potency [21] 8.91 µM
inactive: activity change, negative = inhibition [2] -11% | activity, negative = inhibition [3] -6.33% | Potency [4] > 46 µM | Potency [5] > 46 µM | Potency [6] | Potency [7] | Potency [9] | outcome [10] | outcome [11] | outcome [12] | activity change, negative = inhibition ([13]; at 57.5 µM (top of the series)) -1.63% | Potency [14] | Potency [15] | Potency [16] | Potency [18] | Potency [19] | Potency [20] | Potency [22] | Potency [23] | Potency [24] | Potency [25] | Potency [26] | Potency [27] | outcome [28] | activation [29] 1.38% | outcome [30] | outcome [31] | Potency [32] | Potency [33] | Potency [34]
-19.5%: max response ([13]; measured here: cell count channel max response)
